Reference: PubChem BioAssay (NCI)
This is part of a sample that, as a whole, favours compounds with a hit. Of some 83,000 tested, about 20% had one in any assay.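 In brief: 96-well plates, 48 h treatment, single concentration, percent growth endpoint.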 A number with no mark means an inactive call. Active and inactive are the calls of the source. The calls were made as follows: active = growth percent below 10; inactive = the rest.

test system: MDA-MB-468 breast; experiment: NCI-60 one-dose screen, 48 h (100 = growth as untreated, 0 = no growth, -100 = all killed); conditions: 10 µM unless noted

SMILES | growth
CN(C)CCCn1c2c(c3cc(-c4ccco4)ccc3c1=O)C(=O)c1ccccc1-2 | 40.2%
CCOc1nc(-c2ccccc2)cc2c(O)c(C(=O)N/N=C/c3ccc(OC)cc3)[nH]c(=O)c12 | 61.9%
Cc1cccc(NC(=O)CSc2nc3ccc([N+](=O)[O-])cc3[nH]2)c1 | 48.6%
COc1cc(Nc2ccnc3ccc(Br)cc23)cc(OC)c1OC | 14.9%
O=C(CSc1ccc(-c2nc3ccccc3[nH]2)cn1)N1CCN(c2ccccc2F)CC1 | 53.1%
CCCCC[C@H](O)C/C=C1/C(=O)C=C[C@@H]1C/C=C\CCCC(=O)OC | 64.6%
Nc1nc(N)c2cc(Sc3ccc4ccccc4c3)ccc2n1 | 10.2%
c1ccc(-c2nc(N3CCOCC3)c3c4c(sc3n2)CCCCCC4)nc1 | 57.4%
CCn1c(CSc2nc3ccccc3c(=O)n2CCc2ccccc2)n[nH]c1=S | 85.6%
O=C(N=Nc1c(O)[nH]c2ccc(F)cc12)c1cc2ccccc2[nH]1 | 124%
COc1ccc([C@@H]2[C@@H](Cl)C(=O)N2c2cc(OC)c(OC)c(OC)c2)cc1C | 18.9%
CCOc1ccc(/C=N/N=C(N)N)cc1OCC | 98.3%
COc1cc(NC(=O)CCSc2nc3ccc(C)cc3c(=O)n2Cc2ccccc2)cc(OC)c1OC | 68.6%
COc1nc2ccc(C)cc2cc1/C=[N+](\[O-])c1ccccc1 | 79.3%
COc1ccc(-c2cc(=O)oc3c4c(ccc23)OCN(Cc2ccc(F)cc2)C4)cc1 | 16.1%
C#Cc1cc2c(N)c(C(=O)c3cc(OC)c(OC)c(OC)c3)[nH]c2cc1OC | 9.88% (active)
COc1ccc(-c2nc(SCC(=O)Nc3ccc(C(C)=O)cc3)[nH]c(=O)c2C#N)cc1 | 105%
Fc1cc2c(cc1Cl)N(c1ncnc3ccc(-c4cnc5[nH]ncc5c4)cc13)CC2 | 49.5%
COc1ccc2c(c1)/C(=N/c1n[nH]c(=S)s1)C(=O)N2 | 17.1%
C(=C1c2ccccc2-c2ccccc21)c1ccncc1 | 0.207% (active)
CC(=O)Nc1c(Cl)cc2c(c1Cl)Cc1ccccc1-2 | 70.6%
CCCCCCCCCCCC1=NCCCN1CCCC | 101%
Cc1nc2c3c(ncn2n1)Oc1c(c(=O)[nH]c2ccccc12)C3c1ccc(Cl)cc1 (stereo unspecified) | 109%
N#Cc1ccc(Oc2ccc3ccc(=O)oc3c2)cc1 | 93.4%
Brc1ccc(-c2cc(-c3ccc4c(c3)OCCO4)n[nH]2)s1 | 7.7% (active)
c1ccc2cc(C[n+]3ccn(CCCCCCCCCCn4cc[n+](Cc5ccc6ccccc6c5)c4)c3)ccc2c1 | -28.3% (active)
